Only a selection was taken, and hits are over-represented in it overall.
PKM2 activator: activators of human pyruvate kinase M2 | P14618 | purified PKM2, Kinase-Glo ATP luminescence, activation; response scale: 0% is enzyme alone, no compound | Potency, µM (doses to about 57.5 µM), without a hit: top-dose activation, usual class: activators | actives 0.34% (n = 260,000); also: nearly all actives have a fitted effect of over 55% in size
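Purified hPK-M2 (>95% pure) converted ADP (0.1 mM final) to ATP with 0.5 mM PEP in 50 mM imidazole pH7.2, KCl, MgCl2, Tween 20, BSA; 1 h at room temperature. ATP detected by Kinase-Glo luminescence.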
APE1 inh: APE1 (human) endonuclease inhibition; P27695; recombinant APE1, TAMRA/BHQ-2 abasic DNA cleavage fluorescence; Potency, µM (highest dose often 65.8 µM), for the others: top-dose activity change, negative = inhibition, actives largely listed as inhibitors; actives 0.35% (n = 350,000);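 also: plate controls were vehicle for no effect and reference inhibitor for full effect; nearly all actives have a fitted effect of over 55% in size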
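0.75 nM APE1 + cpd, 15 min RT; start w/ 50 nM TAMRA/BHQ-2 THF-abasic dsDNA; kinetic fluor 525/598 nm ×3 reads @60 s; Δ(read3−read1); normalized to DMSO and NSC13755 control wells.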
KDM4E inh: JMJD2E (human) inhibition | B2RXH2 | JMJD2E catalytic domain, FDH-coupled NADH fluorescence (FDH is formaldehyde dehydrogenase) | Potency, µM (top dose mostly 57.1 µM), without a hit: top-dose activity change, negative = inhibition, hits mostly inhibitors | actives 1.6% (n = 230,000) | AID 2147; active = well fitted inhibition curve with a large enough effect, not every such curve was filed as active; inconclusive = small, poorly fitted or top-dose-only effect, or another doubt; inactive = no such curve, though single readings can be large or run the other way;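 also: 0% = wells with enzyme and -100% = buffer wells without enzyme; nearly all actives have a fitted effect of over 50% in size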
BLM inh: blocks DNA unwinding by human BLM helicase; P54132; recombinant BLM DNA unwinding, fluorescence dequenching; Potency, µM (highest dose often 56.1 µM), for the others: at the highest dose activity change, negative = inhibition, most hits filed as inhibitors; actives 0.2% (n = 350,000); AID 2528;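 also: plate controls were vehicle for no effect and no enzyme for full effect; nearly all actives have a fitted effect of over 35% in size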
RECQ1 inh-1: blocks DNA unwinding by human RECQ1. P46063. RECQ1 DNA unwinding, red fluorescence kinetic read. Potency, µM (titrated, usually from 57.3 µM), for the others: at the highest dose activity, negative = inhibition, hits mostly inhibitors. actives 0.54% (n = 240,000). AID 2549;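 also: plate controls were vehicle for no effect and no enzyme for full effect; nearly all actives have a fitted effect of over 30% in size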
Target sequence (P46063 whole entry, looked up): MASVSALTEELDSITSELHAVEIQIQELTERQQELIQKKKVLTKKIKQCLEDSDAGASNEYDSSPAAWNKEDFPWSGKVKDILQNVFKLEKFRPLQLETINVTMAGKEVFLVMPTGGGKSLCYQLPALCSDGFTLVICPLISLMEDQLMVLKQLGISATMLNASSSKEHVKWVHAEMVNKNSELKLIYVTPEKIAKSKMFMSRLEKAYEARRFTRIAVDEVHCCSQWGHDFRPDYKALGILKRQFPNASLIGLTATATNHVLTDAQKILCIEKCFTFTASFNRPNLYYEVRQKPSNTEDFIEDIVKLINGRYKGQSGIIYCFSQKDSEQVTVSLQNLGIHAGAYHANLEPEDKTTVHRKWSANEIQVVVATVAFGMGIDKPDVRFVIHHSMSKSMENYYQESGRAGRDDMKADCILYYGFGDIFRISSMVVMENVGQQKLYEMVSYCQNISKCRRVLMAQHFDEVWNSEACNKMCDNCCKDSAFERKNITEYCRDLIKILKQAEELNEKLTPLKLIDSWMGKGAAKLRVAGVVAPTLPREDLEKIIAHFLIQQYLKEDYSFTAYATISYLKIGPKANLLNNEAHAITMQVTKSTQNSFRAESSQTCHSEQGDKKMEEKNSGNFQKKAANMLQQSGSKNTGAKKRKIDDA
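RECQ1T1 50 nM; forked duplex (20 bp + 30-nt ss tails) 200 nM, ATP 2 mM final; pH 8.0, 2 mM MgCl2, 2.5 ug/ml poly(dI-dC); 15 min compound preincubation; discontinuous kinetic read over 2 h at RT.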
RECQ1 inh conf: confirmation of human RECQ1 helicase inhibitors | shares compounds with RECQ1 inh-1 | Potency, µM (top dose mostly 229 µM), inactives show at the highest dose activity change, negative = inhibition, usual class: inhibitors | actives 28% (n = 610) | RECQ1 helicase DNA unwinding, fluorescence; also: nearly all actives have a fitted effect of over 45% in size
ADP FP counter: counter-screen for RECQ1 inhibitors: ADP displacement; Potency, µM (highest dose often 228 µM), inactives show at the top dose activity change, negative = inhibition, most hits filed as inhibitors; ADP fluorescence polarization displacement counterscreen; actives 27% (n = 530); shares compounds with RECQ1 inh-1; also: nearly all actives have a fitted effect of over 45% in size
RECQ1 inh-2: confirmation of human RECQ1 helicase inhibitors | actives 15% (n = 1,100) | Potency, µM (doses to about 119 µM), without a hit: at the highest dose activity, negative = inhibition, actives largely listed as inhibitors | AID 504841 | shares compounds with RECQ1 inh-1 | recombinant RECQ1 DNA unwinding, red fluorescence; also: nearly all actives have a fitted effect of over 50% in size
Starred values were filed as active, the others as inactive; i = inactive; ? = inconclusive; . = not tested or not shown; [ ] = dose if it differs, or a comment. Unless noted, calls follow the shape of the dose curve; as a rule, active = well fitted curve in the direction sought with a large enough effect; inconclusive = small, poorly fitted or top-dose-only effect, or another doubt; inactive = no such curve, though single readings can be large; an effect the other way counts as inactive or inconclusive. Unless noted, % is scaled to controls: 0 for no effect and ±100 for the full control effect; potency is read from the fitted curve at half-maximal effect.

SMILES	PKM2 activator	APE1 inh	KDM4E inh	BLM inh	RECQ1 inh-1	RECQ1 inh-2	others
COc1ccc(NC(=O)CSc2nc(O)cc(=O)n2-c2ccccc2OC)cc1	-5%	-7%	-5%	-25%	?	-18%
O=C(c1ccc(OCCN2CCCCC2)cc1)c1c(-c2ccc(O)cc2)sc2cc(O)ccc12	.	21%	-5%	-4%	?	-7%
Cc1ccc2nc(C)cc(C(=O)OCC(=O)Nc3c(C)n(C)n(-c4ccccc4)c3=O)c2c1	.	-5%	?	-2%	-7%	.
Cc1cc(C(=O)CSc2nnc(-c3ccco3)o2)c(C)n1CC1COc2ccccc2O1 (stereo not drawn)	-3%	?	?	-9%	32µM*	-10%
Cc1c(C(=O)N(C)C2CCCCC2)sc2nc3ccc(N)cc3n12	.	5%	.	2%	-1%	.
CC(C)(C)c1nnc(NC(=O)Nc2ccc(Cl)cc2)s1	5%	-3%	7%	-8%	i	.
CC(C)C[C@H](NC(=O)[C@@H](Cc1c[nH]c2ccccc12)NC(=O)[C@H](Cc1ccc(O)cc1)NC(=O)[C@H](CO)NC(=O)[C@H](Cc1c[nH]c2ccccc12)NC(=O)[C@H](Cc1cnc[nH]1)NC(=O)[C@@H]1CCC(=O)N1)C(=O)N[C@@H](CCCN=C(N)N)C(=O)N1CCC[C@H]1C(=O)NCC(N)=O	.	?	.	2%	-5%	.
O=C(O)Cn1cccc1C(=O)c1ccccc1	-5%	-4%	-14%	-7%	?	2%
O=C1CSC(=S)N1/N=C/c1ccc(O)c(O)c1O	-29%	0.35µM*	2.2µM*	?	2.2µM*	.	RECQ1 inh conf=?
O=C(O)c1ccccc1-c1c2ccc(=O)cc-2oc2cc(O)ccc12	.	28µM*	.	32µM*	32µM*	79µM*	RECQ1 inh conf=112µM*;ADP FP counter=0.5µM*
Cc1cc2cc(C(c3nnnn3Cc3ccco3)N3CCc4ccccc43)c(=O)[nH]c2cc1C (stereo not drawn)	29%	?	?	-24%	?	-7%
CCC[C@@H]1CC(C(=O)NC(C2O[C@H](SC)C(OP(=O)(O)O)[C@H](O)[C@H]2O)[C@H](C)Cl)N(C)C1 (stereo partly drawn)	.	.	.	0%	-6%	.
O=C(Cn1nc(C(=O)O)c2ccccc2c1=O)Nc1ccc2c(c1)C(=O)c1ccccc1C2=O	-7%	-3%	-5%	-8%	i	.	RECQ1 inh conf=?;ADP FP counter=112µM*
CCCCC1=CC2=CC(=O)C(C)(OC(=O)CC)C(=O)C2=CN1Cc1ccccc1 (stereo not drawn)	-6%[11.5 µM]	13%[12.4 µM]	?	0%[12.4 µM]	-8%[11.5 µM]	.
CN(C)c1ccc(N2C(=O)CSC2=S)cc1	-3%	10µM*	6.3µM*	-3%	?	-24%
O=C(CO)[C@@H](O)C(O)[C@@H](O)CO (stereo partly drawn)	.	.	.	3%	-4%	.
CC[C@H](C)[C@H](NC(=O)[C@H](Cc1ccccc1)NC(=O)[C@H](CC(C)C)NC(=O)[C@H](CCSC)NC(=O)[C@H](CCC(=O)O)NC(=O)[C@H](CCC(=O)O)NC(=O)[C@H](CC(=O)O)NC(=O)[C@H](CO)NC(=O)[C@@H]1CCCN1C(=O)[C@H](CCCCN)NC(=O)[C@@H](N)[C@@H](C)O)C(=O)N[C@@H](Cc1ccc(O)cc1)C(=O)NCC(=O)N[C@@H](Cc1cnc[nH]1)C(=O)N[C@@H](Cc1ccc(O)cc1)C(=O)N[C@@H](CCCCN)C(=O)N[C@@H](CCC(N)=O)C(=O)N[C@@H](C)C(=O)N[C@H](C(=O)N[C@H](C(=O)NCC(=O)N[C@@H](CC(=O)O)C(=O)N[C@H](C(=O)N[C@@H](CC(N)=O)C(=O)N[C@H](C(=O)N[C@@H](CCC(=O)O)C(=O)N[C@@H](CCCNC(=N)N)C(=O)N1CCC[C@H]1C(=O)NCC(=O)N[C@@H](CCSC)C(=O)N[C@@H](CC(C)C)C(=O)N[C@@H](CC(=O)O)C(=O)N[C@@H](Cc1ccccc1)C(=O)N[C@H](C(=O)O)[C@@H](C)O)[C@@H](C)O)[C@@H](C)CC)C(C)C)[C@@H](C)O	.	-5%	.	2%	8%	.
CC(=O)NC(c1ccc2ccccc2c1)c1ccc2cccnc2c1O (stereo not drawn)	-2%	16%	.	-4%	.	.
COc1ccc(NCc2nnc(SCC(=O)Nc3nc(-c4ccccc4)cs3)n2-c2ccccc2)cc1	-1%	2%	-2%	1%	4%	.	RECQ1 inh conf=15%;ADP FP counter=?
CCc1cc2cc(C)ccc2nc1SCC(=O)N1CCN(C(=O)c2ccco2)CC1	10%	-2%	0%	-4%	i	.
O=C1CC(=O)C(n2cncn2)C(c2cccc(Cl)c2)C1 (stereo not drawn)	0%	19%	7%	-11%	10%	.
O=C(NCc1ccccn1)C1CCN(S(=O)(=O)c2cc(Cl)ccc2Cl)CC1	1%	19%	5%	0%	?	-4%
Cc1ccc(NC(=O)C2CCN(S(=O)(=O)c3c(C)noc3/C=C/c3ccco3)CC2)nc1	4%	-5%	?	-5%	35µM*	-11%
Cc1c(C)c2c(c(C)c1OC(=O)c1cccnc1)CC[C@@](C)(CCC[C@H](C)CCC[C@H](C)CCCC(C)C)O2	.	?	.	4%	-14%	.
O=C(CNC(=O)Cc1ccccc1)N=Nc1c(O)[nH]c2ccccc12	5%	14%	.	-4%	.	.
SMILES	PKM2 activator	APE1 inh	KDM4E inh	BLM inh	RECQ1 inh-1	RECQ1 inh-2	others
CC(=O)Nc1ccc(NC(=O)C(OC(=O)c2ccccc2)C(OC(=O)c2ccccc2)C(=O)O)cc1 (stereo not drawn)	-3%	2%	5%	-3%	-5%	.	RECQ1 inh conf=17%;ADP FP counter=?
CC[C@H](C)[C@H](NC(=O)[C@H](CCCNC(=N)N)NC(=O)[C@@H](NC(=O)[C@H](CCCNC(=N)N)NC(=O)[C@H](CCCCN)NC(=O)[C@H](CCCNC(=N)N)NC(=O)[C@@H](NC(=O)[C@H](CC(N)=O)NC(=O)[C@@H](N)CS)[C@@H](C)O)[C@@H](C)CC)C(=O)N[C@@H](CCC(N)=O)C(=O)N[C@@H](CCCNC(=N)N)C(=O)NCC(=O)N1CCC[C@H]1C(=O)NCC(=O)N[C@@H](CCCNC(=N)N)C(=O)N[C@@H](C)C(=O)N[C@@H](Cc1ccccc1)C(=O)N[C@H](C(=O)N[C@H](C(=O)N[C@H](C(=O)NCC(=O)N[C@@H](CCCCN)C(=O)O)[C@@H](C)CC)[C@@H](C)O)C(C)C	.	13%	.	-18%	20%	.
O=C(COc1ccc2ccccc2c1)Nc1cccc(C(=O)Nc2ccccc2C(=O)O)c1	-2%	?	1%	-3%	?	?
COc1ccc(S(=O)(=O)NCCCCCC(=O)O)cc1C(=O)O	-1%	9%	-1%	-4%	-9%	.	RECQ1 inh conf=10%;ADP FP counter=-7%
Cc1ccc(CN(C)c2ccc(N3CCN(C)CC3)cc2)cc1	.	17%	.	.	.	.
Cc1c(Cl)c(C(F)F)nn1CC(=O)NC1C(=O)N2C(C(=O)O)=C(CSc3nnnn3C)CSC12 (stereo not drawn)	1%	?	-5%	-1%	-3%	.	RECQ1 inh conf=-4%;ADP FP counter=?
O=C(CCS(=O)(=O)c1ccc(Br)cc1)Nc1ccc(Br)cc1F	6%	-10%	4%	-8%	35µM*	?
Cc1cnc(CNc2ncnc3ccc(-c4ccccc4C(F)(F)F)cc23)cn1	.	1%	.	1%	-4%	.
COc1ccc(Cl)cc1NC(=O)CN(C)CC(=O)Nc1ccc(C)cc1Br	-1%	-12%	9%	-8%	35µM*	-19%
COc1cccc(=O)c2c(C)n(C)c(C)c12	15%	-9%	-21%	-18%	?	-21%
COC(=O)/C=C/c1cccc(N(Cc2ccc(-c3ccc(N(C)C)cc3)cc2)C(=O)C2CCCCC2)c1	.	-1%	.	-7%	-1%	.
Cc1ccc2c(c1)c1nnc(SCC(=O)N3CCCc4ccccc43)nc1n2CC(=O)O	-32%	2%	9%	-8%	8%	.	RECQ1 inh conf=16%;ADP FP counter=?
CN1C/C(=C/c2ccc(B(O)O)cc2)C(=O)/C(=C/c2ccc(B(O)O)cc2)C1	.	-5%	.	-9%	-14%	.
CN(C)/C=C/C(=O)c1ccc(Br)cc1	-5%	21%	-1%	-4%	?	-30%

Source: PubChem BioAssay
